Data as given in PubChem BioAssay AID686978 (National Center for Advancing Translational Sciences (NCATS), 2013).
Screen size: about 420,000 compounds; about 64,000 (15%) were called active. Roughly 27% stayed inconclusive and do not appear here. Calls come from the whole dose curve; as a rule, active = well fitted inhibition curve with a large enough effect; inconclusive = small, poorly fitted or top-dose-only effect; inactive = flat fitted curve, though single readings scatter. A selection follows. Entries that show only a call come without a potency.

test: qHTS for Inhibitors of human tyrosyl-DNA phosphodiesterase 1 (TDP1): qHTS in cells in absence of CPT; conditions: DT40 Tdp1-/- hTDP1 cells, no CPT, ATP luminescence, 48 h; activity change, negative = growth inhibition: at 46.2 µM (top of the series); note: nearly all actives have a fitted effect of over 55% in size
Procedure, shortened: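 Growth of hTDP1-complemented DT40 Tdp1-knockout cells is measured by ATP luminescence after at least 48 hr compound exposure at 37 °C, with DMSO substituting for the 20 nM CPT used in the parallel screen.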
Potency is the fitted concentration of half-maximal effect.

SMILES | Potency
Cc1cccc2cc(CN(C(=O)c3cccs3)c3ccccc3)c(=O)[nH]c12 | inactive
CCCC(=O)Nc1nc2ccc(NC(=O)c3cccnc3)cc2s1 | 9.2 µM (active)
N#C/C(=C1\CCCN1)c1nc(-c2ccccc2)cs1 | inactive
CC(C)CNC(=O)/C=C/C(=O)O | inactive
CC/C(Cc1ccccc1)=N/NC(=O)CCn1nnc2ccccc21 | inactive
CCCCN(C(=O)CSCc1ccc(C)cc1)c1c(N)n(Cc2ccccc2)c(=O)[nH]c1=O | 25.9 µM (active)
CNc1cncc(-c2ccc(NS(C)(=O)=O)cc2)n1 | 4.11 µM (active)
N#Cc1c(-c2ccccc2)c(-c2ccccc2)n[nH]c1=O | inactive
COc1ccc(CCN2C(=O)c3oc4cc(C)cc(C)c4c(=O)c3C2c2ccccc2F)cc1OC (stereo unspecified) | 2.91 µM (active)
Cc1cccc(C)c1NC(=O)CN1CCN(c2ccc(F)cc2)CC1 | 20.6 µM (active)
Cc1cccc(N=Nc2c(O)[nH]c3ccc(F)cc23)c1 | inactive
Cc1ccc(C)c(NC(=O)c2cc(-c3cc(C)cc(C)c3O)n[nH]2)c1 | 13 µM (active)
O=C(NNC(=O)C1CCC1)c1ccccc1 | inactive
O=C(NN1C(=O)C2CCCCC2C1=O)c1ccco1 (stereo unspecified) | inactive
Cc1cc(/C=C2/SC(=O)N(CC(=O)N3CCCC3)C2=O)ccc1N1CCOCC1 | 23.1 µM (active)
COc1ccc(CCNC(=O)COC(=O)c2cnc(Cl)c(Cl)c2)cc1 | inactive
O=C(NNS(=O)(=O)Cc1ccccc1)c1ccc([N+](=O)[O-])cc1 | inactive
CN(C)c1ccc(CNC23CN4CN(CN(C4)C2)C3)cc1 | 18.4 µM (active)
Cc1ccc(NC(=O)C(C)OC(=O)Cc2c[nH]c3ccccc23)cc1S(=O)(=O)N1CCOCC1 (stereo unspecified) | inactive
Cc1c(Cl)cccc1NC(=O)CCS(=O)(=O)c1ccc2c(c1)oc(=O)n2C | inactive
CC(=O)Cc1nsc(NC(=O)c2ccc(Cl)cc2Cl)n1 | inactive
CC[N+]1(CC)CC2=Cc3ccccc3CC2C1 (stereo unspecified) | inactive
CCNC(=O)N1c2ccccc2Sc2ccccc21 | inactive
CC1(C)CC(CC(=O)O)C(=O)O1 (stereo unspecified) | inactive

SMILES | Potency
O=C(c1cccc(-n2cccc2)c1)N1CCN(S(=O)(=O)c2ccc(F)cc2)CC1 | inactive
C[C@H](CO)N1C[C@H](C)[C@@H](CN(C)C(=O)c2cnccn2)Oc2ncc(Br)cc2C1=O | inactive
Cc1ccccc1CNC(=O)C(=O)NCC(c1cccs1)S(=O)(=O)c1cccs1 (stereo unspecified) | 14.6 µM (active)
CC(C)NC(=O)C(=O)NCCCOC(C)C | inactive
COCCNS(=O)(=O)c1cc(Br)ccc1OC | inactive
C=C1O[C@@](CO)(n2cnc3c(N)ncnc32)[C@H](O)[C@@H]1O | inactive
N#Cc1ccc(C2=CC(=O)C[C@H](c3ccc(Cl)cc3)C2)cc1 | 14.6 µM (active)
O=C(Nc1ccc(C(=O)OCc2cc(=O)n3nc(C4CC4)sc3n2)cc1)c1ccc(F)cc1 | inactive
Cc1nnc(SC(C(=O)c2ccccc2)c2ccccc2)[nH]c1=O (stereo unspecified) | inactive
Cc1csc(NC(=O)CSc2nnc(-c3cccnc3)o2)n1 | inactive
NNC(=O)CSc1nnc(-c2ccccc2)n1-c1ccccc1 | inactive
CCN1CCN(C(c2ccc(C)cc2)c2c(O)cc(C)n(Cc3ccco3)c2=O)CC1 (stereo unspecified) | inactive
COc1ccc(C(=O)NC2=NCCS2)c(OC)c1 | inactive
CCC(=O)c1ccc(OCC(O)Cn2nc(C)c(C(C)=O)c2C)cc1 (stereo unspecified) | inactive
COc1ccc(C2CC(c3ccccc3)=NN2C(=O)CSc2nccc(=O)[nH]2)cc1 (stereo unspecified) | inactive
O=S(=O)(NCc1cccnc1)c1ccc(Cl)nc1 | inactive
O=C(CSc1nnc(-c2ccc(NS(=O)(=O)c3ccccc3)cc2)o1)NCC1CCCO1 (stereo unspecified) | inactive
COc1ccc(NC(=O)C2=CC(c3ccc(OC)c(OC)c3)=NS(=O)(=O)N2C)cc1 | 23.1 µM (active)
CCC(=O)Nc1ccc2nc(C)n(Cc3ccccc3Cl)c(=O)c2c1 | inactive
CSCc1nnc(NC(=O)c2ccc(S(=O)(=O)N3CCCCC3C)cc2)o1 (stereo unspecified) | 20.6 µM (active)
COc1ccccc1C1CN(Cc2ccccc2O)Cc2ccccc2O1 (stereo unspecified) | inactive
O=S(=O)(Cc1ccccc1)c1nc2ccccc2n1Cc1ccccn1 | inactive
Fc1ccccc1Cc1ccc(Cl)nn1 | inactive
Cc1cc(C(=O)N/N=C/c2ccc(O)c([N+](=O)[O-])c2)c(C)n1-c1ccc(F)cc1 | inactive

SMILES | Potency
CC(=O)Nc1cccc(-c2cnc3ccccc3n2)c1 | inactive
COc1ccc(-n2c(-c3ccc(Cl)cc3)n[nH]c2=S)c(OC)c1 | inactive
COCCCNC(=S)NNC(=O)C(O)(c1ccccc1)c1ccccc1 | inactive
COc1ccc(CNc2ncnc3ccccc23)cc1 | 0.651 µM (active)
Cc1ccc(C(=O)CC2(O)C(=O)N(CCc3ccccc3)c3ccc(Br)cc32)cc1 (stereo unspecified) | 16.4 µM (active)
CCOC(=O)c1cnc2sccn2c1=O | inactive
O=C(OCCO)c1cc(Cl)c(C(=O)OCCO)cc1Cl | inactive
OC(COc1ccc2ccccc2c1)CN1CCOCC1 (stereo unspecified) | inactive
COc1ccccc1CNC(=O)COc1ccc(C)nc1[N+](=O)[O-] | inactive
O=C(CCCCCNC(=O)c1ccccc1)N/N=C/c1ccccc1 | inactive
O=S(=O)(c1ccc(F)cc1)N1CC=C(c2ccccc2)CC1 | inactive
C=CCNc1nc(Nc2ccc(Cl)cc2)nc(OC)n1 | inactive
O=C(Nc1ccccc1)N(Cc1cccnc1)Cc1ccco1 | inactive
COc1ccc(C2C(C(C)=O)=C(O)C(=O)N2CCc2c[nH]c3ccccc23)cc1 (stereo unspecified) | inactive
Cc1cc(C)cc(-c2nnc(SCC(=O)NC3CC3)o2)c1 | inactive
CC(C)(C)C(=O)NC1CC2CCCC(C1)N2C(=O)Nc1ccccc1F (stereo unspecified) | inactive
C[C@H](CO)N1C[C@H](C)[C@@H](CN(C)C(=O)NC2CCCCC2)Oc2ccc(NC(=O)c3ccncc3)cc2C1=O | inactive
CN(Cc1cc2cc(F)ccc2[nH]1)Cc1nc(-c2cnccn2)no1 | inactive
Cc1ccc(C)c(NC(=O)Cn2ccn(-c3ccc(F)cc3)c(=O)c2=O)c1 | inactive
O=C(Nc1cccc(C(=O)N2CCCC2)c1)c1ccccc1 | inactive
COc1ccc(C(=O)OCc2cc(=O)n3ccsc3n2)cc1F | inactive
O=C(NC12CC3CC(CC(C3)C1)C2)N1CCCC(CO)C1 (stereo unspecified) | inactive
CN(Cc1ccccc1)C(=O)COC(=O)/C=C/c1ccc2c(c1)OCO2 | inactive
COc1cccc(C(=O)Oc2cc(C)[nH]c(=O)c2[N+](=O)[O-])c1 | inactive

SMILES | Potency
COc1cc(-c2n[nH]c(=S)n2Cc2ccccc2)cc(OC)c1OC | inactive
COCCn1c(SCC(=O)Nc2cc(OC)ccc2OC)nc2c(c1=O)SC(C)C2 (stereo unspecified) | 13 µM (active)
Cc1nc(C)c(C(=O)Nc2cccc(C)c2C)o1 | inactive
Cc1ccc(S(=O)(=O)NCCSC(C)(C)C)cc1 | inactive
Cc1oc(CC(C)C)c(CN2CCCC2)c1C(=O)O | inactive
CCOC(=O)c1c(S(=O)(=O)N2CCCC(C(=O)NCc3ccc(F)cc3)C2)c(C)n(CC)c1C (stereo unspecified) | inactive
COc1ccc(Nc2cc(C)nc(-n3nc(C)cc3C)n2)cc1 | 0.184 µM (active)
Cc1cccc(NC(=O)COC(=O)c2ccccc2OCc2cccc(Br)c2)c1 | 22.4 µM (active)
O=C(COC(=O)/C=C/c1nc2ccccc2s1)Nc1ccccc1Oc1ccccc1 | inactive
CCCN(CCC)S(=O)(=O)c1ccc(C(=O)Nc2sc3c(c2C(=O)OC)CCN(CC)C3)cc1 | 20.6 µM (active)
O=C(O)CC(CC(=O)N1CCOCC1)c1ccccc1 (stereo unspecified) | inactive
Cc1nc2nc[nH]n2c(=O)c1NC(=O)c1cccc(OCC(C)C)c1 | inactive
O=C(C1=C(O)C(=O)N(Cc2ccccc2)C1c1cccnc1)c1ccco1 (stereo unspecified) | inactive
CCOc1cc(CN2CCCC(CO)(Cc3ccc(F)cc3F)C2)ccc1OC (stereo unspecified) | inactive
O=C(NCc1ccncc1)c1ccc(NS(=O)(=O)c2cccc([N+](=O)[O-])c2)cc1 | inactive
Cn1c(NC(=O)c2ccc3c(c2)OCO3)cc(=O)n(C)c1=O | inactive
CC(C)(C)C(=O)Nc1ccc(-c2cn3cccnc3n2)cc1 | inactive
Cc1ccc(CNC(=O)CSc2c3c(nc4cc(Cl)ccc24)CCCC3)cc1 | 14.6 µM (active)
Cc1ccc(S(=O)(=O)N(CC(=O)NCc2ccco2)c2ccccc2C)cc1 | inactive
COc1ccc(OCCCC(=O)NCCc2ccccc2)cc1 | inactive
CN(CC(=O)Nc1c(Cl)cccc1Cl)C(=O)CNC(=O)C1CCCCC1 | inactive
CSC1=NCCN1C(=O)c1ccc(S(=O)(=O)N2CCOCC2)cc1 | inactive
CN1CCN(Cc2c(C(=O)N3CCc4ccccc4C3)nc3ccc(Cl)cn23)CC1 | inactive
CN(C)S(=O)(=O)N1CCC(Oc2cccc(C(=O)NCCCC3CCCC3)c2)CC1 | 7.31 µM (active)
